The target in one test is Albumin (Bos taurus) (UniProt P02769). The test is described as follows: compounds binding labelled BSA control protein – biochemical, small-molecule microarray, Alexa647 label, 635/667 nm fluorescence, artefact control for SMM control protein annotation, profiling panel (AID 1118).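 Further: score merges 667 nm emission intensity and signal-to-noise per printed compound spot.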 The conditions noted are these: BSA-A647 binding, fluorescence 635 nm, higher = more signal.

A short description of test [1]: probe aXIP binding to arrayed compounds – biochemical, NeuroSMM set, 635/667 nm fluorescence, primary screen (AID 1119).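 Further: probe is the protein aXip251-270 applied at 1 µg/mL to compound-printed slides; binding of probe to printed compounds measured as 667 nm fluorescence plus signal to noise.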 The conditions noted are these: small-molecule microarray, higher = more signal, called active from +8 up or from −8 down.
Test [2] in a line: probe aNOTCH3 binding on compound microarray – biochemical, small-molecule microarray, 635/667 nm fluorescence, primary screen (AID 1120).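 Further: probe is a biotin-tagged antibody raised against NOTCH3 rather than NOTCH3 protein; score merges spot fluorescence near 667 nm with spot signal to noise.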 The conditions noted are these: higher = more signal.
Test [3] in a line: probe aNOTCH2 binding on compound microarray – biochemical, small-molecule microarray, 635/667 nm fluorescence, primary screen (AID 1121).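 Further: score merges feature fluorescence read at 667 nm with its signal to noise.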 The conditions noted are these: higher = more signal.
Test [4] concerns the target Carbonic anhydrase 2 (Homo sapiens) (UniProt P00918). Put plainly: compounds binding carbonic anhydrase 2 – biochemical, small-molecule microarray, Alexa647-labelled CAII, profiling panel (AID 1122). The conditions noted are these: CAII-A647 binding fluorescence, higher = more signal.
Test [5] can be described thus: COS7 lysate on small-molecule microarray, probe aHis, 635 nm (AID 1123).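 Further: z-score combines 667nm fluorescence intensity with signal-to-noise per printed compound spot.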 The conditions noted are these: COS7 cell lysate, fluorescence, higher = more signal.
Test [6] is described as follows: probe aLAP1 signal on lysate-treated microarray – cell lysate, small-molecule microarray, COS7 lysate, primary screen (AID 1124).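 Further: lysate comes from COS7 cells expressing LAP1 and is applied at 0.3 µg/mL; score merges spot fluorescence near 667 nm with signal-to-noise over triplicate slides.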 The conditions noted are these: probe aLAP1, fluorescence, higher = more signal.
For another test, the system named is Sam68 (KHDRBS1). Put plainly: compounds binding KHDRBS1 protein – biochemical, small-molecule microarray, 635 nm fluorescence, primary screen (AID 1125).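 Further: score merges 667 nm channel intensity with signal to noise over triplicate slides.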 The conditions noted are these: higher = more signal.
For test [7], the system named is Chordin-like protein 2 (CHRDL2). The test is described as follows: compounds binding chordin-like 2 – biochemical, small-molecule microarray, 635 nm fluorescence, primary screen (AID 1126).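 Further: printed compound slides probed with Chrdl2 protein at 4 µg/mL for 1 h at 4 C; score merges 667 nm emission intensity with signal to noise over three replicate slides.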 The conditions noted are these: fluorescence 635 nm, higher = more signal.
Test [8] has as its target Concanavalin-A (Canavalia ensiformis) (UniProt P02866). The test is described as follows: compounds binding concanavalin A lectin – biochemical, small-molecule microarray, Alexa647 label, 635 nm, artefact control for SMM control protein annotation, primary screen (AID 1127).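 Further: z combines 667 nm emission intensity with signal-to-noise across three replicate slides.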 The conditions noted are these: ConA-A647 binding fluorescence, higher = more signal.
A short description of test [9]: compounds binding Alexa647 anti-His antibody – biochemical, small-molecule microarray, 635 nm fluorescence, artefact control for SMM control protein annotation, primary screen (AID 1128).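 Further: score merges feature fluorescence with signal-to-noise for each printed compound spot.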 The conditions noted are these: higher = more signal.
In test [10] the test system is Human papillomavirus type 1a E7 protein (residues 1-88). The test is described as follows: HPV1a E7 small-molecule binders, primary screen, biochemical, small-molecule microarray, residues 1-88, 635 nm (AID 1129). The conditions noted are these: small-molecule microarray binding, fluorescence 635 nm; higher = more signal.
For test [11], the target named is Focal adhesion kinase 1 (Homo sapiens) (UniProt Q05397). Put plainly: PTK2 protein binding on printed compound slides – biochemical, small-molecule microarray, 635/667 nm fluorescence, BSA, DTT, primary screen (AID 1130).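 Further: composite of spot emission at 667 nm and signal to noise over triplicate slides.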 The conditions noted are these: 635 nm fluorescence, higher = more signal.
Focal adhesion kinase 1 (Homo sapiens), sequence (Q05397 whole entry, looked up): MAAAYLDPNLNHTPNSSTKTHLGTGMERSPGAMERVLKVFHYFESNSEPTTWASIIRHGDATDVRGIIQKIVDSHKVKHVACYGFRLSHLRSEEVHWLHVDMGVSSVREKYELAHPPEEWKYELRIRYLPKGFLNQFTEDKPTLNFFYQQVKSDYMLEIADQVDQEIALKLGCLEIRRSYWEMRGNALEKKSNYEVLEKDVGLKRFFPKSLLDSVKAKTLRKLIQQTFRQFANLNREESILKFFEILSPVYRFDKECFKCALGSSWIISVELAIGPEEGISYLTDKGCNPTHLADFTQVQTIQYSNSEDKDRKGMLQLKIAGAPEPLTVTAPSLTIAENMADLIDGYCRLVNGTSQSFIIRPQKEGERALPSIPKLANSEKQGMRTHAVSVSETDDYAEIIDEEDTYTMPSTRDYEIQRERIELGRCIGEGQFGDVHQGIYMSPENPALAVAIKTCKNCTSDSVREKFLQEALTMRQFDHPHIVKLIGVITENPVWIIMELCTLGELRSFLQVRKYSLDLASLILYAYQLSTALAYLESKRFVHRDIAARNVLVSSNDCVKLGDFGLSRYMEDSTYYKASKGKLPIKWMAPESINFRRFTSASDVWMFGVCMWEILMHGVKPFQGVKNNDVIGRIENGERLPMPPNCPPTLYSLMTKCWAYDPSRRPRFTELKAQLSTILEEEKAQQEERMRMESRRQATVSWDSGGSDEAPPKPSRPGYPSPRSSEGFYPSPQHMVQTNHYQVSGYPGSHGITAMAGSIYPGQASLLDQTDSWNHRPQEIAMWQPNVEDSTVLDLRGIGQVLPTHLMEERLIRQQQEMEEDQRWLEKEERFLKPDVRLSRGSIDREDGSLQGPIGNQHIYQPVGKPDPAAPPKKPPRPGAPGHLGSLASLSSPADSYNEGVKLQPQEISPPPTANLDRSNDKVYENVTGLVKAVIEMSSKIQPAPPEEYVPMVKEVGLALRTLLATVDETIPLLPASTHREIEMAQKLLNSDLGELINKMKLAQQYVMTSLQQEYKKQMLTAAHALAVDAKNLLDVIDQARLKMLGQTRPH
Test [12] has as its system Fibrinogen (Alexa647-labelled). The test is described as follows: Alexa647-fibrinogen binding to printed small molecules – biochemical, small-molecule microarray, 635/667 nm fluorescence, artefact control for SMM control-protein annotation, profiling panel (AID 1131).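 Further: z-score merges 667 nm fluorescence with per-spot signal-to-noise over triplicate slides.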 The conditions noted are these: fibrinogen-A647 binding fluorescence, higher = more signal.
In test [13] the target is Follistatin (Homo sapiens) (UniProt P19883). Put plainly: FST protein binding to printed compounds – biochemical, small-molecule microarray, 635/667 nm fluorescence, primary screen (AID 1132). The conditions noted are these: 635 nm fluorescence, higher = more signal.
Follistatin (Homo sapiens), sequence (P19883 whole entry, looked up): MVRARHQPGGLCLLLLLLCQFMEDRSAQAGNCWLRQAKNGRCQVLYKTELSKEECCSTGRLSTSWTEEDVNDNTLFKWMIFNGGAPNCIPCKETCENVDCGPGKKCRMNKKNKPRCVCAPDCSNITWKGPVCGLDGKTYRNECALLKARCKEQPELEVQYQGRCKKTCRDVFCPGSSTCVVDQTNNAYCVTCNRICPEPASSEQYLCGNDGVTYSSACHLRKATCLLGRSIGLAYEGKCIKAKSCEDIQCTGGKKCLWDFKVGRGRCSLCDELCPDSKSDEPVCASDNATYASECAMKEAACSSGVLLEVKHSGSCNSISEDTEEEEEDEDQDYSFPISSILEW
Test [14] concerns the target Fibroblast growth factor 2 (Homo sapiens) (UniProt P09038). The test is described as follows: basic fibroblast growth factor binding to printed compounds – biochemical, small-molecule microarray, 635/667 nm fluorescence, primary screen (AID 1133). The conditions noted are these: FGF2, fluorescence 635/667, higher = more signal.
Test [15] can be described thus: JC-1 mitochondrial potential readout, lung cancer cells – cell-based, A549, JC-1 fluorescence, basal, 24 h, 100 nL, profiling panel (AID 1138).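 Further: A549 lung adenocarcinoma cells under basal conditions with no added stimulus; test concentration not given here.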 The conditions noted are these: higher = more signal.
For the next test, the system named is Lefty1. The test is described as follows: Lefty1 protein binding to printed compounds – biochemical, small-molecule microarray, 635/667 nm fluorescence, primary screen (AID 1139). The conditions noted are these: fluorescence 635/667, higher = more signal.
Test [16] deals with wheat germ agglutinin (Triticum aestivum), Alexa647-labelled. Put plainly: Alexa647-WGA lectin binding to printed small molecules – biochemical, small-molecule microarray, 635/667 nm fluorescence, artefact control for SMM control-protein annotation, profiling panel (AID 1140).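 Further: score merges 667 nm feature emission with signal to noise over triplicate slides.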 The conditions noted are these: WGA-A647 binding, 635 nm fluorescence, higher = more signal.
Test [17] deals with Luciferin 4-monooxygenase (Photinus pyralis) (UniProt P08659). Put plainly: inhibition of purified Photinus pyralis luciferase – biochemical, luminescence, purified enzyme, 2006 set, primary screen (AID 1141).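 Further: cell-free assay with purified firefly luciferase at 100 ng per well in PBS; test concentration not given here.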 The conditions noted are these: purified firefly luciferase, SteadyGlo luminescence, 30 min; higher = more signal, called active from +8 up or from −8 down.
Luciferin 4-monooxygenase (Photinus pyralis), sequence (P08659 whole entry, looked up): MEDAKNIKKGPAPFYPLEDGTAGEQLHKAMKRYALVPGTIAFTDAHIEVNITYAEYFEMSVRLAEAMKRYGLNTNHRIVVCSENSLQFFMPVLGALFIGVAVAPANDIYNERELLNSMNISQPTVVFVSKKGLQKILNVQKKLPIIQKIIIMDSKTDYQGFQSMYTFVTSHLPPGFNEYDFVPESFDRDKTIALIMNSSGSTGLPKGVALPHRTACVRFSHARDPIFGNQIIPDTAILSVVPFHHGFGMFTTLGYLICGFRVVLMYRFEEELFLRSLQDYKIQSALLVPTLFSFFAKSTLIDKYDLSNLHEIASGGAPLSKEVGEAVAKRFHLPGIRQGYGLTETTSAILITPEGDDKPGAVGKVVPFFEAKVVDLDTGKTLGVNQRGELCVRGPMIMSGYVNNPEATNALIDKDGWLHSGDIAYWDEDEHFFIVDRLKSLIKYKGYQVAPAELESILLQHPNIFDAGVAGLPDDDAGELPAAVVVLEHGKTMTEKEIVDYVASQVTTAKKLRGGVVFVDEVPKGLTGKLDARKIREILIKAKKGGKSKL

Activity calls are given as the source filed them.

Fibroblast growth factor 2 (Homo sapiens), sequence (P09038 whole entry, looked up): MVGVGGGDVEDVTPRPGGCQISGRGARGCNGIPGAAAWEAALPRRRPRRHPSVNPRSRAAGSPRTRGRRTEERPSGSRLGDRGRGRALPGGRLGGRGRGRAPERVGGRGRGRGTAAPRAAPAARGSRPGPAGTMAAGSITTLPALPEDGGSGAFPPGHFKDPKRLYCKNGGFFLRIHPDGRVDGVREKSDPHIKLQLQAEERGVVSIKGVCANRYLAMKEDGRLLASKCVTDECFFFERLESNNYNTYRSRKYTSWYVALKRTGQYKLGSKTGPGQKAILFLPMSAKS
Concanavalin-A (Canavalia ensiformis), sequence (P02866 whole entry, looked up): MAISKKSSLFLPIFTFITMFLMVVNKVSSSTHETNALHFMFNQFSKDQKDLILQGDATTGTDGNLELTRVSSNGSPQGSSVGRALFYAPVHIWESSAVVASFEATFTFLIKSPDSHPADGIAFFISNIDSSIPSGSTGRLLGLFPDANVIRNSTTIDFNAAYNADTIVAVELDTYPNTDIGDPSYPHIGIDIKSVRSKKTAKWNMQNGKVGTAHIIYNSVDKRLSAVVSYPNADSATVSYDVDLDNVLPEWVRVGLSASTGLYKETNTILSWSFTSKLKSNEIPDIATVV
Albumin (Bos taurus), sequence (P02769 whole entry, looked up): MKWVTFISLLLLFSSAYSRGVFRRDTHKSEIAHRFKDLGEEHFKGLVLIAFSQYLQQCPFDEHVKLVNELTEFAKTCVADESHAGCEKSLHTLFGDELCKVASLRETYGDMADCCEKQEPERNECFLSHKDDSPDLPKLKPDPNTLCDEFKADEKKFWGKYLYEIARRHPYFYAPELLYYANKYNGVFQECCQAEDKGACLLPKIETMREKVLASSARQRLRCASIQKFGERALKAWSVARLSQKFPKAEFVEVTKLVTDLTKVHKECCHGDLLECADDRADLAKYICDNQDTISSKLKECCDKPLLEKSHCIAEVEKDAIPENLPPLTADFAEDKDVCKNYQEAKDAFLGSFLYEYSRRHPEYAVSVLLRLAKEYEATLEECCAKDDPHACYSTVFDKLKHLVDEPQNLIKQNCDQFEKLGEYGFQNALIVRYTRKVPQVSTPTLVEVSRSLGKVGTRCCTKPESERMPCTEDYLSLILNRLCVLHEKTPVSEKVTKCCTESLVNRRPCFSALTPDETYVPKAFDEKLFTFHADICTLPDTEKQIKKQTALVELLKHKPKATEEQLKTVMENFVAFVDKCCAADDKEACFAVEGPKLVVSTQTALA

As for `CC=CC(O)C1C=CC2C(=O)NC(=O)C2N1Nc1ccccn1` (stereo not given), the composite z-score was 0.456 with Albumin (Bos taurus); -0.0362 in test [2]; -0.112 in test [3]; 0.463 in test [4]; 0.717 in test [5]; 0.654 in [6]. Further, the composite z-score with Sam68 (KHDRBS1) came out at 0.463; in test [7], 1.04; in [8] it was 0.855; in test [9] it was 1.41; in [10], 0.497; in [11], 0.381. Besides, the composite z-score in test [12] is 0.657; in test [13], 1.02; in test [14], 0.352; in the test with Lefty1, 0.585; in test [16], 0.0489. For the same molecule, in [1], the composite Z-score was 0.289 (inactive). For the same molecule, the results for the z-score in [15] and in test [17] were 0.514 and -0.0429 (inactive), respectively.
For the molecule `C=C(CCCC)C(=O)CC[C@H](OC(=O)c1ccccc1-c1ccccc1C(=O)O)c1ccccc1OCCO`, the composite z-score with Albumin (Bos taurus) is 0.0147; in [2], -0.104; in test [3], -0.189; in [4] it was 0.693; in test [5] it was 0.043; in [6], 0.61. The composite z-score with Sam68 (KHDRBS1) was 0.203; in test [7] it was 0.277; in test [8], -0.496; in [9] it was 1.51; in test [10] it was 0.341; in test [11], -0.218. Further, the composite z-score in test [12] is 0.412; in [13], 0.419; in test [14], 0.448; in the test on Lefty1, 0.311; in test [16], -0.107. Besides, the composite Z-score in test [1] is -0.104 (inactive). In addition, the results for the z-score in test [15] and in test [17] were 0.58 and -1.82 (inactive), respectively.
Take `C=C(/C(=C/C[C@H](OC(=O)c1ccncc1)c1cccc(OCCO)c1)c1cnc2ccccc2c1)C(C)C`: the composite z-score with Albumin (Bos taurus) was -0.134; in test [2] it was 0.0306; in test [3], -0.0264; in test [4], 0.942; in [5] it was 0.301; in [6], 1.04. Moreover, the composite z-score is 1.23 in the test on Sam68 (KHDRBS1); 1.33 in test [7]; 0.898 in test [8]; 0.291 in test [9]; 0.952 in [10]; 0.807 in [11]. The composite z-score in test [12] was found to be 0.247; in test [13] it was 1.46; in test [14], 1.85; in the test with Lefty1, 1.6; in [16], 1.33. The composite Z-score in test [1] was -1.19 (inactive). Also, the z-score in [15] is 0.945; in test [17], -0.799 (inactive).
In the case of `Cc1ccc(N2C(=O)c3ccccc3[C@](C)(C(=O)NCc3ccccc3)[C@@H]2c2ccc(CO)cc2)nc1`, the composite z-score with Albumin (Bos taurus) was -0.377; in test [2], 0.0311; in [3], 0.0611; in test [4], 0.764; in test [5] it was 0.688; in test [6] it was 0.656. In addition, the composite z-score with Sam68 (KHDRBS1) was -0.316; in [7], 0.408; in [8], 0.0943; in [9], 2.31; in test [10] it was -0.27; in test [11], 0.771. The composite z-score in [12] was -0.887; in test [13] it was 1.31; in [14], 0.464; in the test with Lefty1, -0.0828; in [16], 0.0023. For the same molecule, the composite Z-score in test [1] was -0.446 (inactive). Besides, the z-score was -0.425 in [15] and -1.1 (inactive) in [17].
In the case of `C=CCN1C(=O)[C@]2(O[C@H](CCO)[C@@H]([Si](C)(C)c3ccc(OC)cc3)[C@@H]2C)c2cc(NC(=O)c3ccc(OC)cc3)ccc21`, the composite z-score with Albumin (Bos taurus) was -0.296; in test [2], -0.0017; in test [3], -0.108; in test [4], 0.216; in [5], 0.13; in [6], 0.0305. The composite z-score in the test on Sam68 (KHDRBS1) is 1.04; in [7] it was 0.878; in test [8] it was 0.689; in test [9] it was 1.17; in test [10], 0.668; in [11], 0.241. Also, the composite z-score in test [12] amounted to 0.318; in [13], 1.36; in test [14] it was 1.21; in the test on Lefty1 it was 1.03; in test [16], 0.286. In addition, the composite Z-score in test [1] is 0.0866 (inactive). In addition, the z-score in test [15] is -1; in [17], -0.772 (inactive).

The values are drawn from PubChem BioAssay.
